From PubChem
Hits are enriched below; roughly 22% of the tested compounds scored in any of these assays.
CYP2C9 activ: human CYP2C9 activators, primary screen, biochemical, luminescence; Cytochrome P450 2C9 (Homo sapiens), P11712; recombinant CYP2C9, luciferin-H conversion; active compounds read high; factor 1 = untreated enzyme, 0 = blocked; activation factor at 5 µM; actives 1.4% (n = 96,000); AID 1024, 2008;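 active means activation factor of 2 or more for CYP2C9 at a 5 µM dose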;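 further: 0 = sulfaphenazole-blocked wells and 1 = vehicle-only wells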
CYP2C19 inhib: blockers of cytochrome P450 2C19 activity – biochemical, luminescence, ADME assay, primary screen | P33261 | CYP2C19 Supersomes, luciferin-H EGE luminescence, 30 min | inhibition, % at 5 µM | actives 21% (n = 96,000);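 active means CYP2C19 inhibition above a set limit at 5 µM in the primary screen, cut at about 50% in these data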;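 further: plate controls were negative control wells for no effect and 2.5 mM tranylcypromine positive control for full effect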
Target sequence (P33261 whole entry, looked up): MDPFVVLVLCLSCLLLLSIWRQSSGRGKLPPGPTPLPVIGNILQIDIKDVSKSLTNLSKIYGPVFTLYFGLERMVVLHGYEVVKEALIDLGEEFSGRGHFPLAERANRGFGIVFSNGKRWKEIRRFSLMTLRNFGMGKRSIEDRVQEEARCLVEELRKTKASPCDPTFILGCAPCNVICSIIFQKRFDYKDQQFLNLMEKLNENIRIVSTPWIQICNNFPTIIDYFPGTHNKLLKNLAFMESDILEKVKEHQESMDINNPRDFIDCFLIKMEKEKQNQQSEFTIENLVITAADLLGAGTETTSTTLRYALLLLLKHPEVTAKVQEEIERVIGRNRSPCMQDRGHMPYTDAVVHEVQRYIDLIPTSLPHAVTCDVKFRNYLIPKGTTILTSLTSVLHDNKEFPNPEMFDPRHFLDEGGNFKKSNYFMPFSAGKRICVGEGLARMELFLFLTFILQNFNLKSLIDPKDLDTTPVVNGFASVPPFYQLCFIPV
CYP2C9 inhib: blockers of cytochrome P450 2C9 activity – biochemical, luminescence, ADME assay, primary screen; AID 777, 2007; CYP2C9 Supersomes, luciferin-H conversion; actives 20% (n = 96,000); inhibition, % at 5 µM; P11712;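 active means blocking of liver enzyme CYP2C9 beyond about 50% at 5 µM, limit read from the data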
CYP2C19 act: human CYP2C19 activators, primary screen, biochemical, luminescence | activation factor at 5 µM | 96,000 tested, under 10 active | recombinant CYP2C19, luciferin-H EGE luminescence; active compounds read high; 0 = fully inhibited enzyme, 1 = untreated enzyme | AID 1025, 2008;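 active means activation factor of at least 2 at 5 µM in the primary screen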;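 further: 0 = wells with 2.5 mM tranylcypromine and 1 = vehicle-only wells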
Measles CPE: compounds protecting cells from measles virus cytopathic effect, primary screen, measles RdRp inhibitor project, single point, MLSMR library, absorbance. actives 1.5% (n = 140,000). AID 841, 2007. protection (pct of control), % at 4 µM. Measles virus-infected cells, CPE protection; in the data active means protection mostly above about 24%, no sharp cut-off; inactive means mostly below about 26%
* hit, by the source's call; / = not tested or not shown.

SMILES	CYP2C9 activ	CYP2C19 inhib	CYP2C9 inhib	CYP2C19 act	Measles CPE
CCN(CCCNC(=O)c1ccc(N2CCCC2=O)cc1)c1cccc(C)c1	0.9	30	13	0.7	5
COc1ccccc1Cn1c(=O)c2ccccc2n2c(SCc3csc(C)n3)nnc12	0.6	57*	44	0.4	2
CCn1cc(C(=O)NCc2ccco2)c(=O)c2cc(S(=O)(=O)N3CCCCCC3)ccc21	0.1	49	86*	0.5	/
CCCc1nnc(SCC(=O)N2CCCC(C)C2)n1CC1CCCO1 (configuration not stated)	1	23	1	0.8	4
COC(=O)c1ccccc1NC(=O)Cn1c(=O)n(Cc2ccccc2)c(=O)c2c(C)c(C)sc21	/	/	/	/	5
CC1CCN(CC(=O)Nc2ccccc2C#N)CC1	0.7	75*	31	0.2	4
CCCc1cc(-c2n[nH]c(=S)n2C(C)c2ccccc2)cs1 (configuration not stated)	0	81*	97*	0.2	16
CCOc1ccc(-c2cc(C(=O)N3CCN(c4ccccn4)CC3)c3ccccc3n2)cc1	0.8	6	21	0.9	9
Cn1cccc1Cc1nnc(SCC(=O)Nc2ccccc2)n1-c1ccc(F)cc1	0.7	34	34	0.7	10
Cc1cccc(NC(=O)CN2C(=O)COc3ccc(Cl)cc32)c1	0.8	72*	18	0.3	5
CN(C)CCNC(=O)CN1C(=O)COc2ccc(C(C)(C)C)cc21	1	-7	-2	1.1	14
COc1ccc(OC)c2[nH]c(=O)c(CCNC(=O)c3ccc(Br)o3)cc12	1.6	77*	-58	0.2	7
CCOc1ccc(N(CC(=O)Nc2ccccc2C(=O)NC(C)CC)S(C)(=O)=O)cc1 (configuration not stated)	/	/	/	/	1
Cc1cccc(NC(=O)CCCN2C(=O)c3cccc4cccc(c34)C2=O)c1	1.5	-7	-53	1.1	3
O=C(C[n+]1cc2ccccc2c2ccccc21)c1ccccc1	0.3	55*	72*	0.4	13
CCn1c(SCC(=O)Nc2nc(C)c(C(=O)OC)s2)nnc1C(C)C	0.7	50*	34	0.5	4
COCCN1Cc2cccc(C(=O)NCc3ccc4c(c3)OCO4)c2C1=O	/	/	/	/	18
O=C(c1cc2nc(-c3ccccc3)cc(-c3ccccc3)n2n1)N1CCN(C(=O)c2ccco2)CC1	0.6	38	42	0.6	1
Nn1c(N2CCCCC2)nc2ccccc21	1.1	16	-12	0.8	25
COc1ccc(C(=O)OC(C(=O)c2ccccc2)c2ccccc2)cc1 (configuration not stated)	0.2	58*	78*	0.4	20
CCCNC(=O)c1ccc(C2SCC(=O)N2CCc2ccccc2)cc1 (configuration not stated)	/	/	/	/	9
Cc1noc(C)c1C(=O)N1CCN(Cc2ccccc2)CC1	0.9	91*	10	0.1	13
Cc1ccc(SCC(=O)c2c(C)[nH]c3ccccc23)cc1	/	/	/	/	41*
COc1ccccc1N/N=C/c1ccc2c(c1)OCO2	/	/	/	/	7
CC(=O)Nc1cccc(NC(=O)CSc2ncc(-c3ccc(Cl)cc3)n2Cc2ccco2)c1	0.6	48	42	0.5	13
SMILES	CYP2C9 activ	CYP2C19 inhib	CYP2C9 inhib	CYP2C19 act	Measles CPE
CC(=O)N1CCN(c2cc(N3CCc4ccccc4C3)c(F)cc2[N+](=O)[O-])CC1	0.5	37	54*	0.6	3
COc1ccc(C(=O)NC(Nc2ccccc2)C(Cl)(Cl)Cl)cc1 (configuration not stated)	0.2	36	85*	0.6	10
Cc1cc(C)n2c(-c3ccccc3Cl)nnc2n1	/	/	/	/	4
CCOc1ccccc1C(=O)NC1CC2CCCC(C1)N2C1CC1 (configuration not stated)	0.3	22	69*	0.8	4
CCOc1ccccc1/C=c1\sc2ncnn2c1=O	2.2*	0	-123	1	21
Brc1ccc(OCc2nc(-c3ccccn3)n[nH]2)cc1	0.4	71*	62*	0.3	6
CCOC(=O)C1=C(C)N(C)C(C)=C(C(=O)OCC)C1c1ccc(C(=O)OC)cc1	0	99*	99*	0	-1
Cc1ccc(S(=O)(=O)Cn2nnnc2CN2CCN(C(=O)c3ccco3)CC2)cc1	1	-5	3	1.1	13
N#CCc1nc(CSc2nc3ccccc3s2)cs1	0.7	98*	28	0	3
C=CCN(c1ccccc1)S(=O)(=O)c1cccc(C(=O)Oc2ccc3c(C)cc(=O)oc3c2)c1	/	/	/	/	17
O=c1c2cnn(-c3ccc(F)cc3)c2ncn1Cc1ccccn1	0.7	56*	33	0.4	10
C=CCSc1nnc2c(n1)OC(c1c(C)[nH]n(-c3ccccc3)c1=O)Nc1ccccc1-2 (configuration not stated)	0.3	8	72*	0.9	16
O=C1COc2ccc(C(=O)CSc3nnc(Cc4cccs4)n3-c3ccccc3)cc2N1	0.2	15	85*	0.9	5
Cc1ccc(S(=O)(=O)c2c(C(=O)c3ccccc3)cnc3cc4c(cc23)OCCO4)cc1	/	/	/	/	7
O=C(COc1cccc2cccnc12)N1CCc2ccccc2C1	3.2*	88*	-223	0.1	35
COCCNC(=O)c1ccccc1NC(=O)c1ccccc1N(C)S(=O)(=O)c1ccc(C)cc1	0.1	84*	95*	0.2	4
O=C(Nc1nnc(Cc2ccccc2)s1)c1ccco1	0.7	2	27	1	18
Cn1cc(Cl)c(C(=O)NNC(=S)NC2CCCCC2)n1	/	/	/	/	6
CCOC(=O)c1sc2ncnc(N3CCN(C(=O)OCC)CC3)c2c1C	0.2	37	76*	0.6	16
Cc1ccc2c(c1)c(CC(=O)Nc1ccc(C)c(F)c1)c(C(=O)O)n2C	0.2	36	84*	0.6	10
CC(=O)Nc1ccc(S(=O)(=O)CCC#N)cc1	/	/	/	/	4
O=C(CSc1nnc(Cc2ccccc2)n1Cc1ccco1)NC12CC3CC(CC(C3)C1)C2	0.6	37	39	0.6	15
Cc1ccc(/C=N/N2C(=O)c3ccccc3NC2c2ccc(C)cc2)cc1 (configuration not stated)	/	/	/	/	9
